PubChem BioAssay (Tox21)
Inconclusive results are not listed. Calls of active or inactive are those of the source. The call rests on the fitted dose curve; in most records, active means well fitted curve in the direction sought with a large enough effect in the repeat runs; inconclusive means weak or mixed curves; inactive means no such curve, though single readings can be large; an effect the other way counts as inactive or inconclusive.

Key:
[1] = A CellTox Green Cytotoxicity Assay to monitor cytotoxicity in HEK293 cells - 24 hour (AID 1224875); further: series mostly up to about 77 µM; nearly all actives have a fitted effect of over 45% in size
Outline: (§1)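 Tox21 screen in HEK293: membrane-impermeant cyanine dye fluoresces on binding dead-cell DNA; compound pinned 5 h post-seeding, plates held at 37 C, signal read repeatedly through 40 h.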

[2] = A CellTox Green Cytotoxicity Assay to monitor cytotoxicity in HepG2 cells - 16 hour (AID 1224876); further: nearly all actives have a fitted effect of over 45% in size
Outline: (§2)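 Measurements at 0, 8, 16, 24, 32 and 40 h of treatment captured CellTox Green fluorescence in HepG2 cells that had been co-plated with reagent and preincubated 5 h at 37 C/5% CO2.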

[3] = qHTS RealTime-Glo MT Cell Viability Assay in HepG2 cells - 32 hour (AID 1224877); further: nearly all actives have a fitted effect of over 55% in size
Outline: (§3)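 Compound treatment began 5 h after plating HepG2 cells (600/well) with NanoLuc luciferase and prosubstrate. Plates stayed at 37 C for 40 h; luminescence was captured at six time points, 0 h through 40 h.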

[4] = A CellTox Green Cytotoxicity Assay to monitor cytotoxicity in HepG2 cells - 24 hour (AID 1224878); further: nearly all actives have a fitted effect of over 45% in size
Outline: as §2

[5] = A CellTox Green Cytotoxicity Assay to monitor cytotoxicity in HepG2 cells - 40 hour (AID 1224879); further: nearly all actives have a fitted effect of over 40% in size
Outline: as §2

[6] = qHTS RealTime-Glo MT Cell Viability Assay in HEK293 cells - 0 hour (AID 1224880); further: top concentration of the series differs between compounds; nearly all actives have a fitted effect of over 45% in size
Outline: (§4)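 HEK293 + NanoLuc + prosubstrate, 600 cells/well; 5 h, 37 C/5% CO2; compound 23 nL in DMSO by pintool; 37 C; luminescence read at 0, 8, 16, 24, 32 and 40 h time points.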

[7] = A CellTox Green Cytotoxicity Assay to monitor cytotoxicity in HEK293 cells - 32 hour (AID 1224881); further: nearly all actives have a fitted effect of over 40% in size
Outline: as §1

[8] = A CellTox Green Cytotoxicity Assay to monitor cytotoxicity in HepG2 cells - 0 hour (AID 1224882); further: nearly all actives have a fitted effect of over 35% in size
Outline: as §2

[9] = A CellTox Green Cytotoxicity Assay to monitor cytotoxicity in HepG2 cells - 32 hour (AID 1224883); further: nearly all actives have a fitted effect of over 50% in size
Outline: as §2

[10] = A CellTox Green Cytotoxicity Assay to monitor cytotoxicity in HEK293 cells - 8 hour (AID 1224884); further: nearly all actives have a fitted effect of over 35% in size
Outline: as §1

[11] = qHTS RealTime-Glo MT Cell Viability Assay in HepG2 cells - 16 hour (AID 1224885); further: nearly all actives have a fitted effect of over 50% in size
Outline: as §3

[12] = qHTS RealTime-Glo MT Cell Viability Assay in HEK293 cells - 24 hour (AID 1224886); further: nearly all actives have a fitted effect of over 50% in size; further: potency means the concentration at half of the fitted maximal effect; on activity change, negative = cytotoxicity: top concentration of the series differs between compounds
Outline: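 Quantitative high-throughput screen of the Tox21 10K library in HEK293: cells and RealTime-Glo reagents plated together, compound added at 5 h, luminescence monitored through 40 h at 37 C.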

[13] = qHTS RealTime-Glo MT Cell Viability Assay in HEK293 cells - 8 hour (AID 1224887); further: nearly all actives have a fitted effect of over 50% in size; further: potency means the concentration at half of the fitted maximal effect; on activity change, negative = cytotoxicity: top concentration of the series differs between compounds
Outline: as §4

[14] = A CellTox Green Cytotoxicity Assay to monitor cytotoxicity in HEK293 cells - 16 hour (AID 1224888); further: nearly all actives have a fitted effect of over 35% in size
Outline: as §1

[15] = qHTS RealTime-Glo MT Cell Viability Assay in HepG2 cells - 0 hour (AID 1224889); further: nearly all actives have a fitted effect of over 50% in size
Outline: as §3

[16] = A CellTox Green Cytotoxicity Assay to monitor cytotoxicity in HepG2 cells - 8 hour (AID 1224890); further: nearly all actives have a fitted effect of over 45% in size
Outline: as §2

[17] = qHTS assay to identify small molecule antagonists of the estrogen receptor alpha (ER-alpha) signaling pathway using the BG1 cell line in the presence of 0.1 nM 17-beta-estradiol - cell viability counter screen (AID 1259241); further: nearly all actives have a fitted effect of over 40% in size
Outline: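 VM7Luc4E2 cells (endogenous full-length ER-alpha, 4xERE-luciferase), cultured 5 days in charcoal-stripped serum, exposed to compounds with 0.1 nM 17beta-estradiol (final) for 22 hr at 37C. Viability read in same wells as live-cell protease fluorescence after 30 min.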

[18] = qHTS assay to identify small molecule antagonists of the androgen receptor (AR) signaling pathway using the MDA cell line in the presence of 0.5 nM R1881 - cell viability counter screen (AID 1259242); further: nearly all actives have a fitted effect of over 45% in size
Outline: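 Concentration-response screen of compounds for toxicity in MDA-kb2 reporter cells: 16 hr at 37C with 0.5 nM R1881, endpoint live-cell protease fluorescence measured in the reporter wells.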

[19] = molecular target: Estrogen receptor (Homo sapiens) (UniProt P03372); assay: qHTS assay to identify small molecule antagonists of the estrogen receptor alpha (ER-alpha) signaling pathway using the BG1 cell line in the presence of 0.1 nM 17-beta-estradiol (AID 1259244); further: nearly all actives have a fitted effect of over 50% in size
Estrogen receptor (Homo sapiens), sequence (P03372 whole entry, looked up): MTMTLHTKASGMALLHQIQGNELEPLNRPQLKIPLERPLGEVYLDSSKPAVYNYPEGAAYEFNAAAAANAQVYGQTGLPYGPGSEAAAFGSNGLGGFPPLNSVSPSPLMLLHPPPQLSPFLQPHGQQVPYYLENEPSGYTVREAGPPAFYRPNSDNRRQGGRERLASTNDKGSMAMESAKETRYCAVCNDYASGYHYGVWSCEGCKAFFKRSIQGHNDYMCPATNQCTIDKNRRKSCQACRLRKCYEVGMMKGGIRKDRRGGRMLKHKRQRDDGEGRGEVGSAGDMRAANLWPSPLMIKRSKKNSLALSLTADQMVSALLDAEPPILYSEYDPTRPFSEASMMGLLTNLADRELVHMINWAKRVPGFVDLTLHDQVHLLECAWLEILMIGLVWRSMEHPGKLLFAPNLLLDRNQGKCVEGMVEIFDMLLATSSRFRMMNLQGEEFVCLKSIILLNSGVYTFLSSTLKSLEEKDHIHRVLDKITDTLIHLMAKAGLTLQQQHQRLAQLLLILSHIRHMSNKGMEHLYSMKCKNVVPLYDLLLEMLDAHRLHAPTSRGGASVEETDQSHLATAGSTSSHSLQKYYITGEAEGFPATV
Outline: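 Compounds were tested against 0.1 nM (final) 17beta-estradiol in VM7Luc4E2 cells, which express full-length ER-alpha and an ERE-luciferase reporter; luminescence was recorded following 22 h exposure.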

[20] = molecular target: Androgen receptor (Homo sapiens) (UniProt P10275); assay: qHTS assay to identify small molecule antagonists of the androgen receptor (AR) signaling pathway using the MDA cell line in the presence of 0.5 nM R1881 (AID 1259243); further: nearly all actives have a fitted effect of over 50% in size
Androgen receptor (Homo sapiens), sequence (P10275 whole entry, looked up): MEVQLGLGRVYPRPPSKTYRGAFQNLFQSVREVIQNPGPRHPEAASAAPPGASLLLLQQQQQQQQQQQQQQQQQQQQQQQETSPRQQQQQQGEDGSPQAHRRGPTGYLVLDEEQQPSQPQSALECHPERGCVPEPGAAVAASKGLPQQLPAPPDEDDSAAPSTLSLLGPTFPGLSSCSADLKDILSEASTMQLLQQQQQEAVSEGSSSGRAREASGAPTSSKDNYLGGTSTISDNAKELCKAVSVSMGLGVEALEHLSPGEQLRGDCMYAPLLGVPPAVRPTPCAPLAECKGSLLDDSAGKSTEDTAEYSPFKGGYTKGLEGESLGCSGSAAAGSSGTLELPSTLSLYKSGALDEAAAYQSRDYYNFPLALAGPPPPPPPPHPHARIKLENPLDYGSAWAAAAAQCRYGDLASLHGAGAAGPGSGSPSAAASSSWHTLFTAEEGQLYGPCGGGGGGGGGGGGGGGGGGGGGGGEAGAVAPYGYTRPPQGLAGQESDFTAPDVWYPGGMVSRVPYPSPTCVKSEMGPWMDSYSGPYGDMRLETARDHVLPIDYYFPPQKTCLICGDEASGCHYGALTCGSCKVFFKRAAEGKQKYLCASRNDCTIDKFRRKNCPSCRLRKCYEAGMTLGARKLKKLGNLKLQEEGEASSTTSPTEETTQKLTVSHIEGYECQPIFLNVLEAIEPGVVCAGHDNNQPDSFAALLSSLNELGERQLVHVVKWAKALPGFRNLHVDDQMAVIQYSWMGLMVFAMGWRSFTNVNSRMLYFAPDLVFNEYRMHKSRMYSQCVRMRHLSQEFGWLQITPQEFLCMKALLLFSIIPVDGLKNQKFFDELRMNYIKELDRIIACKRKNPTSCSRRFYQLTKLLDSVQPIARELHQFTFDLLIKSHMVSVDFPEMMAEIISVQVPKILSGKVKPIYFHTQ
Outline: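 With R1881 held at 0.5 nM (final), compound effects on MMTV-luciferase expression in MDA-kb2 cells were scored by luminescence after a 16 hr, 37C incubation.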
On the % scale 0 is the no-effect control and ±100 the full control effect.

Cc1ccc2n[nH]nc2c1
inactive: Potency [1] | Potency [2] | Potency [3] | Potency [4] | Potency [5] | Potency [6] | Potency [7] | Potency [8] | Potency [9] | Potency [10] | Potency [11] | Potency [12] | Potency [13] | Potency [14] | Potency [15] | Potency [16] | Potency [17] | Potency [18] | Potency [19]

CCOC(=O)[C@H](O)[C@@H](O)C(=O)OCC
inactive: Potency [1] | Potency [2] | Potency [3] | Potency [4] | Potency [5] | Potency [6] | Potency [7] | Potency [8] | Potency [9] | Potency [10] | Potency [11] | Potency [12] | Potency [13] | Potency [14] | Potency [15] | Potency [16] | Potency [17] | Potency [18] | Potency [20] | Potency [19]

C=CC(C)(C)O
inactive: Potency [1] | Potency [2] | Potency [3] | Potency [4] | Potency [5] | Potency [6] | Potency [7] | Potency [8] | Potency [9] | Potency [10] | Potency [11] | Potency [12] | Potency [13] | Potency [14] | Potency [15] | Potency [16] | Potency [17] | Potency [18] | Potency [20] | Potency [19]

CC(CC(C)(C)C)CC(C)(C)CC(C)(C)C (stereo not given)
inactive: Potency [1] | Potency [2] | Potency [3] | Potency [4] | Potency [5] | Potency [6] | Potency [7] | Potency [8] | Potency [9] | Potency [10] | Potency [11] | Potency [12] | Potency [13] | Potency [14] | Potency [15] | Potency [16] | Potency [17] | Potency [18] | Potency [20]

COc1cc(OC)nc(NC(=O)NS(=O)(=O)Nc2ccccc2C(=O)N(C)C)n1
inactive: Potency [1] | Potency [2] | Potency [3] | Potency [4] | Potency [5] | Potency [6] | Potency [7] | Potency [8] | Potency [9] | Potency [10] | Potency [11] | Potency [12] | Potency [13] | Potency [14] | Potency [15] | Potency [16] | Potency [17] | Potency [18] | Potency [19]

Cc1c(Cl)c(=O)oc2cc(O)ccc12
active: Potency [12] 49 µM | Potency [13] 43.6 µM
inactive: Potency [1] | Potency [2] | Potency [3] | Potency [4] | Potency [5] | Potency [6] | Potency [7] | Potency [8] | Potency [9] | Potency [10] | Potency [11] | Potency [14] | Potency [15] | Potency [16]

NC(=O)C1CO1 (stereo not given)
inactive: Potency [1] | Potency [2] | Potency [3] | Potency [4] | Potency [5] | Potency [6] | Potency [7] | Potency [8] | Potency [9] | Potency [10] | Potency [11] | Potency [12] | Potency [13] | Potency [14] | Potency [15] | Potency [16] | Potency [17] | Potency [18] | Potency [20] | Potency [19]

C/C(=N\[Si](C)(C)C)O[Si](C)(C)C
inactive: Potency [1] | Potency [2] | Potency [3] | Potency [4] | Potency [5] | Potency [6] | Potency [7] | Potency [8] | Potency [9] | Potency [10] | Potency [11] | Potency [12] | Potency [13] | Potency [14] | Potency [15] | Potency [16] | Potency [17] | Potency [20] | Potency [19]

O=C(O)CN(CCCN(CC(=O)O)CC(=O)O)CC(=O)O
inactive: activity change [1] 1.78% [at 15.8 µM, hits give high values] | cytotoxicity increase [2] -15.6% [at 15.8 µM] | activity change, negative = cytotoxic [3] 7.15% [at 15.8 µM] | cytotoxicity [4] -12.4% [at 15.8 µM] | cytotoxicity increase [5] -13.1% [at 15.8 µM] | activity change, negative = cytotoxicity [6] -10.1% [at 15.8 µM] | cytotoxicity increase [7] 1.94% [at 15.8 µM] | cytotoxicity [8] -9.07% [at 15.8 µM] | cytotoxicity increase [9] -13.5% [at 15.8 µM] | cytotoxicity increase [10] -4.96% [at 15.8 µM] | activity change, negative = cytotoxic [11] -11.5% [at 15.8 µM] | activity change, negative = cytotoxicity [12] -9.03% [at 15.8 µM] | activity change, negative = cytotoxicity [13] -4.97% [at 15.8 µM] | activity change [14] 0.612% [at 15.8 µM, hits give high values] | activity change, negative = cytotoxicity [15] -28.3% [at 15.8 µM] | cytotoxicity increase [16] -1.45% [at 15.8 µM] | activity change, negative = cytotoxicity [17] 0.536% [at 19 µM] | viability change, negative = cytotoxic [18] 0.128% [at 19 µM] | activity, negative = inhibition [20] 1.14% [at 19 µM] | activity change, negative = inhibition [19] -0.399% [at 19 µM]

Nc1cc([N+](=O)[O-])cc(Cl)c1O
inactive: Potency [1] | Potency [2] | Potency [3] | Potency [4] | Potency [5] | Potency [6] | Potency [7] | Potency [8] | Potency [9] | Potency [10] | Potency [11] | Potency [12] | Potency [13] | Potency [14] | Potency [15] | Potency [16] | Potency [17] | Potency [18] | Potency [19]

O=C1OC(=O)c2cc(-c3ccc4c(c3)C(=O)OC4=O)ccc21
inactive: Potency [1] | Potency [2] | Potency [3] | Potency [4] | Potency [5] | Potency [6] | Potency [7] | Potency [8] | Potency [9] | Potency [10] | Potency [11] | Potency [12] | Potency [13] | Potency [14] | Potency [15] | Potency [16] | Potency [17] | Potency [18] | Potency [19]
